# NSD2 HMT inh = NSD2 (human) methyltransferase inhibition. O96028. NSD2 peptide methylation, AlphaScreen, 120 min. inhibition, % at 12.5 µM. actives 0.54% (n = 310,000). AID 743445; in the data active = inhibition above about 50%
# HIV Env fusion = inhibitors of HIV Env-mediated cell fusion. AID 651610. inhibition, % at 12.3 µM. actives 1.1% (n = 360,000). HeLa-JRFL Env/CEM21 cell fusion, luciferase;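 active = mean replicate inhibition score of at least 50 and every replicate individually at or above 50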
# F508del corr = correctors of CFTR F508del function in bronchial epithelial cells; CFBE cells, YFP halide quenching; stimulated with forskolin plus potentiator P3; % fluorescence drop versus neutral controls; activity (quench increase), % at 7.58 µM; actives 0.36% (n = 350,000);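 active = mean added fluorescence quench of at least 8% versus neutral control, with both replicates also reaching 8%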;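 note: cells transiently co-express mutant CFTR-F508del with the halide-sensitive YFP; corrector assay measuring rescue of mutant channel to the surface after 24 h compound exposure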
# PglD DTNB = blocks C. jejuni PglD acetyltransferase activity | purified PglD enzyme, DTNB colorimetric CoA detection | inhibition, % at 12.5 µM | actives 0.098% (n = 360,000); in the data active = inhibition above about 16%, passing the limit was not always enough
# ALR inh = human ALR oxidase inhibition via reduced H2O2; purified ALR, DTT oxidation, H2O2 HRP-luminol luminescence; inhibition, % (concentration not given with the values); actives 3.8% (n = 290,000); AID 485317;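 active = mean replicate inhibition above about 79%, with every replicate also reaching it, limit read from the data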
# Target sequence (P55789 whole entry, looked up): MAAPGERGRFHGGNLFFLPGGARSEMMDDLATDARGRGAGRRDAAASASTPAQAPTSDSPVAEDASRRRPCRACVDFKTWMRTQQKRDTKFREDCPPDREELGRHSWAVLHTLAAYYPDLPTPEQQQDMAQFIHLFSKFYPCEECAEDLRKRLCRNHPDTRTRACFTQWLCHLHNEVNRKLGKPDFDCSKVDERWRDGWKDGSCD
# CASP6 VEID inh = caspase-6 (human) enzyme inhibition. P55212. purified caspase-6, Z-VEID-R110 cleavage fluorescence. inhibition, % at 12.5 µM. actives 0.53% (n = 350,000). AID 686996;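 active = mean inhibition across replicates at least about 35%, with every replicate also reaching that limit, limit read from the data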
# Target sequence (P55212 24-179 limits assumed): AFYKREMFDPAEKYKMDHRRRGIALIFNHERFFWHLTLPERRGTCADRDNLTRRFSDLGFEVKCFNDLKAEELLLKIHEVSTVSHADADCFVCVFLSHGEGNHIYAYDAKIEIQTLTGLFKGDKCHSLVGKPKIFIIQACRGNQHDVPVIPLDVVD
# Target sequence (P55212 194-293 limits assumed): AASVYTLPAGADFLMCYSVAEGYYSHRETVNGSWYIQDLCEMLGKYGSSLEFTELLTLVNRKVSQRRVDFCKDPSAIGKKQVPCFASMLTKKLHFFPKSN
# A number is an active result; n = inactive; u = inconclusive; x = not tested or not shown; [ ] = another dose, or the depositor's remark. The list is not random: actives were taken first. Their share in the collection is about 4.1%.
SMILES,NSD2 HMT inh,HIV Env fusion,F508del corr,PglD DTNB,ALR inh,CASP6 VEID inh
O=C(Nc1ccc(Oc2ccccc2)cc1)c1csc([C@H]2C[C@H](O)[C@@H](CO)O2)n1,n,67.7,n,n,x,n
C[C@@H]1CN([C@@H](C)CO)C(=O)c2ccccc2-c2ccccc2CO[C@@H]1CN(C)C(=O)Nc1ccc2c(c1)OCO2,x,59[16.7 µM],n,n,x,n
CCOC(=O)C1CCN(c2c(N3CCN(Cc4ccccc4)CC3)c(=O)c2=O)CC1,x,n,n,n,n,n
O=C(NCc1cccnc1)c1ccc(COc2ccccc2Cl)cc1,n,n,n,x,98,x
CCN(CC)c1ccc(NC(=O)c2ccc(Br)o2)cc1,n,n,x,n,96,x
O=C(NCc1ccco1)c1ccc(COc2cccc3ccccc23)cc1,n,n,x,n,x,n
C[C@H]1CN([C@@H](C)CO)C(=O)Cc2cc(NC(=O)Cc3ccccc3)ccc2O[C@H]1CN(C)S(=O)(=O)c1ccccc1,x,72.6[16.7 µM],n,n,x,n
Cc1ccc(-c2ccc3c(c2)O[C@@H](CN(C)S(C)(=O)=O)[C@@H](C)CN([C@H](C)CO)S3(=O)=O)cc1,x,n,n,n,x,n
O=C(CCCC(=O)N(c1ccc2c(c1)OCCO2)C(C(=O)NC1CCCCC1)c1ccc(F)cc1)Nc1ccccn1 (configuration not stated),n,69,x,n,n,x
COc1cccc(-n2ccnc2SCC(=O)Nc2cc(C)on2)c1,n,n,n,n,83,n
Cc1ccc(NC(NC(=O)c2ccccc2[N+](=O)[O-])C(Cl)(Cl)Cl)cc1 (configuration not stated),n,n,x,n,98.6,x
COc1ccc(C(=O)Nc2ccc3c(c2)OC[C@@H](C)NC[C@H](C)[C@H](OC)CN(C)C3=O)cc1,x,n,n,n,x,n
CCN(CC)C1CCCCC1NS(=O)(=O)c1ccc(Cl)cc1 (configuration not stated),x,n,n,n,n,n
Cc1cc(C)c(S(=O)(=O)Nc2ccc(O)cc2)c(C)c1,n,n,x,n,98.7,x
O=C(NCC[C@H]1CC[C@@H](NS(=O)(=O)Cc2ccccc2)[C@H](CO)O1)C1CCC1,x,n,n,n,x,x
CCn1c(SCC(=O)c2ccccc2)nnc1-c1cccnc1,n,n,x,x,91,n
COc1cccc(S(=O)(=O)N[C@H]2CC[C@@H](CCn3cc(-c4ccccn4)nn3)O[C@@H]2CO)c1,x,n,n,n,x,n
Cc1ccc(S(=O)(=O)Nc2ccc3c(c2)C(=O)N([C@@H](C)CO)C[C@H](C)[C@@H](CN(C)C(=O)Nc2ccc(F)cc2)OCCCC[C@@H](C)O3)cc1,x,n,n,n,x,n
COc1cccc(N2CCN(c3ccc4nnc(CCC(=O)Nc5ncccc5C)n4n3)CC2)c1,n,n,n,n,99,n
Cc1oc(-c2ccc(Cl)cc2)nc1CN1CCC(C(=O)NCc2cccnc2)CC1,x,x,x,n,n,x
CO[C@@H]1CN(C)C(=O)c2cc(NC(=O)Nc3c(C)noc3C)ccc2OC[C@@H](C)N(CC2CC2)C[C@@H]1C,x,x,n,n,x,n
N#Cc1c(-c2ccccc2)nc(SCC(=O)Nc2nnc(C(F)(F)F)s2)[nH]c1=O,n,n,x,x,n,n
CCCOc1ccc(N)cc1N,68,x,x,n,x,x
COc1cc(NC(=O)CSCc2ccc(Cl)cc2Cl)c(C(=O)O)cc1OC,n,n,x,n,n,n
Cc1ccccc1Nc1c(-c2cccnc2)nc2ccc(Br)cn12,n,n,n,x,n,n
SMILES,NSD2 HMT inh,HIV Env fusion,F508del corr,PglD DTNB,ALR inh,CASP6 VEID inh
Cc1cc(C)nc(NS(=O)(=O)c2ccc(NC(=O)CSc3nc(-c4ccccc4)c(C#N)c(=O)[nH]3)cc2)n1,n,n,n,x,99,n
Cc1cccc2nc(-c3cccnc3)c(NCCC(C)C)n12,n,n,n,x,u,n
Cc1ccc(N=Nc2c(N)[nH]n3c(=O)cc(C)nc23)cc1,n,n,x,n,97,n
COc1ccccc1-c1cn[nH]c1-c1ccc(OCC(=O)NN)cc1O,n,n,n,n,95,n
COc1cc(CN2CCCC(C(=O)c3ccc4c5c(cccc35)CC4)C2)cc(OC)c1O (configuration not stated),n,56,n,x,n,n
CC1=Nc2ccccc2N=C(N)C1c1ccccc1 (configuration not stated),n,n,n,x,96.2,n
Cc1c(NC(=O)c2ccc(=O)oc2)c(=O)n(-c2ccccc2)n1C,n,x,x,n,88.2,x
COc1ccc(S(=O)(=O)Nc2ccc3c(c2)CC(=O)N([C@H](C)CO)C[C@H](C)[C@H](CN(C)S(=O)(=O)c2ccc(C)cc2)O3)cc1,x,99[16.7 µM],n,n,x,x
CCOc1ccc(-n2c(SCC(=O)N3CCc4ccccc43)nnc2-c2c[nH]c3ccccc23)cc1,x,n,n,n,n,n
Cc1cccc(NC(=O)c2cccc(N3C(=O)C4C5C=CC(C6CC56)C4C3=O)c2)c1 (configuration not stated),n,n,n,n,89,n
Cc1ccccc1NC(=O)CSc1nn2c(=O)c(C)nnc2s1,n,n,n,n,n,n
C[C@H](CO)N1C[C@H](C)[C@@H](CN(C)Cc2ccncc2)OCCCC[C@H](C)Oc2ccc(N(C)C)cc2C1=O,x,n,n,n,x,n
Cc1cc(C)nc(Nc2ccc(O)cc2)n1,n,n,n,n,100,n
CCOc1ccc(-c2nnc(SCC(=O)Nc3ccc4c(c3)c3ccccc3n4CC)n2N)cc1,n,n,x,n,n,x
COc1ccc2c3c(n(C)c2c1)[C@@H](CO)N(CC1CC1)CC31CN(C(=O)c2ccc(F)cc2)C1,x,x,n,x,x,x
Cn1c(SCC(=O)Nc2cccc3ccccc23)nc(O)cc1=O,n,n,x,n,98,x
CCNC(=O)C[C@@H]1CC[C@@H]2[C@H](COC[C@@H](O)CN2C(=O)c2ccccn2)O1,x,65[16.7 µM],n,n,x,n
Fc1ccc(COc2ccccc2CNc2nn[nH]n2)cc1,n,n,n,x,n,n
CCCN1[C@H](C(=O)OC)[C@@H](CO)[C@@H]2Cn3c(ccc(-c4cccc(C(=O)N(C)C)c4)c3=O)[C@@H]21,x,x,n,x,x,n
O=C(N/N=C(/CC(=O)c1cccs1)C(F)(F)F)c1ccc(O)cc1,n,n,x,n,80.3,x
CNC(=O)c1c(NC(=O)c2cccc(C)c2)sc2c1CCC2,n,n,n,n,95,n
CC(C)C[C@@H](CN(C)N=O)N(C[C@H](Cc1ccccc1)N(CCc1ccccc1)N=O)N=O,x,94,n,n,n,n
CN(C)CCCNC(=O)[C@@H]1[C@@H](CO)[C@@H]2Cn3c(ccc(-c4ccncc4)c3=O)[C@H]1N2C(=O)C1CC1,x,x,n,n,x,n
CCN(CC)c1ccc(NC(=O)OC)cc1,n,n,x,n,91,n
C[C@H]1CCCCO[C@H](CN(C)C(=O)Cc2ccccc2)[C@@H](C)CN([C@@H](C)CO)C(=O)c2cc(N(C)C)ccc2O1,x,n,11,x,x,x
COc1cccc(C2NC(=O)c3sc(=S)n(-c4ccccc4)c3N2)c1 (configuration not stated),n,x,x,n,97.4,x

# Source: PubChem
